PubChem BioAssay AID686940 (The Scripps Research Institute Molecular Screening Center, 2013)
Among all 370,000 compounds or so, about 2,600 (0.7%) were called active.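 Rule for the calls: active = inhibition above a per-plate cutoff, mean inhibition of test wells between control levels plus 3 SD (cut at about 38% in these data); inactive = the rest.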 Shown is part of a subset that was picked to be rich in actives.

target: COUP transcription factor 2 (Homo sapiens) (UniProt P24468); experiment: COUP-TFII reporter suppression in human cells – cell-based, luciferase reporter, HEK293T, luminescence, primary screen (AID 686940); conditions: HEK293T NGFI-A luciferase reporter, at 8.6 µM, active compounds read high;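 note: cells cotransfected with COUP-TFII expression vector driving the NGFI-A reporter; 0% = median of COUP-TF2 test wells and 100% = reporter-only cells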
Sequence (P24468 whole entry, looked up): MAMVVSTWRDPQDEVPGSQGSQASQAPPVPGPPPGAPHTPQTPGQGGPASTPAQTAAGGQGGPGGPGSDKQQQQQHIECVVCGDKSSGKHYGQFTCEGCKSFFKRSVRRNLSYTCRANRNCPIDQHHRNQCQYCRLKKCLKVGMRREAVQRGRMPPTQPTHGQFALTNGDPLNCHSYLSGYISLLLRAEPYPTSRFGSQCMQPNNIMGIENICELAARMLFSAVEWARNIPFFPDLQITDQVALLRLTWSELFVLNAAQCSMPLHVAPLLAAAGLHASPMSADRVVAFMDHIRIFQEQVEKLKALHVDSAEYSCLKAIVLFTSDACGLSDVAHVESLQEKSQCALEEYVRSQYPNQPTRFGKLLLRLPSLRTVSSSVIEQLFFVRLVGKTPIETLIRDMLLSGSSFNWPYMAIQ

| Compound | inhibition |
| --- | --- |
| CCc1ccccc1OCC(=O)Nc1ccc(C)c(S(=O)(=O)N2CCCCCC2)c1 | 16.9% (inactive) |
| Cc1cccc(C(=O)Nc2c(-c3ccc(F)cc3)nc3ncccn23)c1 | -5.63% (inactive) |
| CSc1nccc(NC(=O)c2ccc(C(C)(C)C)cc2)n1 | 64.5% (active) |
| CN(C)S(=O)(=O)c1ccc(C(=O)NCC(C)(C)N2CCOCC2)cc1 | 15.8% (inactive) |
| CCCOc1ccc(Oc2c(Cl)cnn(Cc3cccc4ccccc34)c2=O)cc1 | 3.48% (inactive) |
| COC(=O)[C@H](C(C)C)N(CCCc1cn(Cc2ccccc2)nn1)S(=O)(=O)c1ccc(F)cc1Br | 9.49% (inactive) |
| CCCCN1C(=O)C(=O)N(CC(=O)Nc2cccc(C(C)=O)c2)C1=O | 0.73% (inactive) |
| COc1cccc(CNC(=O)C2CCCN(c3nc4ccccc4o3)C2)c1OC (stereo unspecified) | -7.71% (inactive) |
| Cc1ccccc1CS(=O)(=O)Cc1ccc(C(=O)Nc2ccc(Cl)cc2)o1 | 60.1% (active) |
| O=C(NC1CCCCN(Cc2ccc(Cl)cc2)C1=O)c1ccc(Br)cc1 (stereo unspecified) | 12.4% (inactive) |
| O=C1NC[C@@H](Cc2ccc(O)cc2)N(CCc2cccc(F)c2)C1=O | 48.2% (active) |
| Cc1ccsc1C(=O)OCC(=O)c1cc(C)n(CC2CCCO2)c1C (stereo unspecified) | 87.1% (active) |
| Cc1cc(C(=O)COC(=O)CNC(=O)c2ccc(F)cc2)c(C)n1Cc1ccco1 | 22.8% (inactive) |
| CCCNC(=O)c1ccccc1NC(=O)CSCc1ccc(OC)cc1 | 10.2% (inactive) |
| CCN(CC)S(=O)(=O)c1ccc(N(C)CCc2ccc(OC)c(OC)c2)nc1 | -0.82% (inactive) |
| Cc1ccc(CSc2nnc(SCC(=O)NN=Cc3cc(Br)ccc3F)s2)cc1 | -3.85% (inactive) |
| COc1ccc(C#CCNCc2ccc(OC)cc2OC)cc1 | -3.51% (inactive) |
| CCCNC(=O)Nc1ccc2c(c1)C(=O)N(C)[C@H]1CC[C@H](CC(=O)NCC3CCCCC3)O[C@@H]1CO2 | 9.56% (inactive) |
| O=C(NCc1cccs1)C1CCCN(S(=O)(=O)c2ccc([N+](=O)[O-])cc2)C1 (stereo unspecified) | -10.3% (inactive) |
| Cc1ccc(C)c(NC(=O)CCS(=O)(=O)c2ccccc2)c1 | -5.81% (inactive) |
| CCOc1ccc(OCc2ccc(C(=O)N(C)c3ccccc3)o2)cc1 | -8.76% (inactive) |

| Compound | inhibition |
| --- | --- |
| COc1ccccc1-c1ccc([C@@H]2C[C@H]3[C@H](CON3C)CN2S(=O)(=O)c2cc(Cl)cc(Cl)c2)cc1 | 5.76% (inactive) |
| Cc1ccccc1NC(=O)COC(=O)c1ccc(Sc2ncn[nH]2)c([N+](=O)[O-])c1 | 13.4% (inactive) |
| CCOC(=O)[C@@]12CN(C(=O)OC(C)(C)C)CC=C1N(Cc1ccc(OC)cc1)C(=O)[C@H]2CC(=O)NCc1ccc(OC)c(OC)c1 | -0.1% (inactive) |
| Cc1cccc(NC(=O)C[C@H]2CC[C@H]3[C@@H](COc4ccc(NC(=O)Nc5ccccc5)cc4C(=O)N3C)O2)c1 | -4.77% (inactive) |
| COC(=O)[C@]12C[C@H](CC(=O)N3CCOCC3)C(=O)N(Cc3ccc(Cl)cc3Cl)C1=C[C@H](COCc1ccccc1)O[C@@H]2C | -11.3% (inactive) |
| COc1cccc(CNC(=O)CNS(=O)(=O)c2ccc3nc(C)sc3c2)c1OC | 14.5% (inactive) |
| Cc1nc2ccccc2cc1OCc1ccc(F)cc1 | 41.9% (active) |
| O=S1(=O)c2c(NCc3ccco3)cccc2Oc2ccccc2CN1Cc1cn(Cc2cccc(C(F)(F)F)c2)nn1 | -1.36% (inactive) |
| COCc1ccc(C(=O)NC2CC(C)(C)Cc3c2cnn3-c2ccc(C)cc2)o1 (stereo unspecified) | -7.12% (inactive) |
| COCC(C)n1c(SCC(=O)NC2CCCCC2C)nc2ccccc2c1=O (stereo unspecified) | 1.47% (inactive) |
| COC(=O)c1ccccc1NC(=O)CSc1n[nH]c(-c2ccncc2)n1 | 8.9% (inactive) |
| COc1cccc(CNc2nc3cc(-c4csc5ccccc45)sc3c(=O)n2C)c1 | 5.09% (inactive) |
| Cc1cc2nnc(SCC(=O)N3CCN(c4ccccc4)CC3)n2c(N)n1 | 8.19% (inactive) |
| O=C(Nc1ccc(F)cc1)Nc1nnc([C@H]2C[C@H](O)[C@@H](CO)O2)s1 | -2.93% (inactive) |
| Cc1ccc(CNC(=O)Nc2nnc([C@H]3C[C@H](O)[C@@H](CO)O3)s2)cc1 | 46.9% (active) |
| c1csc(-c2nnc(SCc3nc4ccccc4[nH]3)o2)c1 | -10.7% (inactive) |
| COC(=O)[C@H](C(C)C)N1CCc2nnn(Cc3ccc(C)cc3)c2-c2ccccc2S1(=O)=O | 7% (inactive) |
| CCC(NC(=O)C1C2C=CC3(CN(Cc4ccccc4)C(=O)C13)O2)c1ccccc1 (stereo unspecified) | 8.47% (inactive) |
| CC(=O)Nc1ccc(S(=O)(=O)N2CCC(C(=O)NC3CC3)CC2)cc1 | -8.71% (inactive) |
| COc1ccc(C(=O)Nc2ccccc2C(=O)N/N=C/c2ccc(O)c(OC)c2)cc1 | 77.1% (active) |
| C=CCSc1nsc(NC(=O)Nc2cccc(C(C)=O)c2)n1 | 38.1% (active) |

| Compound | inhibition |
| --- | --- |
| CCOC(=O)C1C(=O)C=C(c2ccc(OC)cc2)CC1c1ccco1 (stereo unspecified) | -3.88% (inactive) |
| COc1cc(CCC(=O)Nc2ccncc2Cl)cc(OC)c1OC | -12.9% (inactive) |
| C[C@H](C(=O)N(C)c1ccccc1)[C@@H](O)c1ccc2ccccc2c1 | 10.2% (inactive) |
| Cc1ccc(S(=O)(=O)N2CCC3(CC2)OCCO3)c(C)c1 | 0.83% (inactive) |
| COC(=O)[C@]12C[C@H](CC(=O)NCc3ccccc3)C(=O)N(CCc3ccc(OC)c(OC)c3)C1=C[C@H](C(C)(C)C)O[C@@H]2C | 10.6% (inactive) |
| CN(C(=O)c1cccc(NC(=O)Cc2ccc(NC(=O)C3CCN(C(=O)C4CCCCC4)CC3)cc2)c1)C1CCC1 | -2.15% (inactive) |
| COc1ccccc1CNc1nc(Nc2ccccc2Cl)c2sccc2n1 | 60.3% (active) |
| C=CCN1C(=O)[C@H](CC(=O)NCCCN2CCCC2=O)[C@@]2(C(=O)OCC)CCCC=C12 | -4.55% (inactive) |
| CC(C)(C)OC(=O)NCc1cc(F)ccc1/C=C/S(=O)(=O)NCCc1ccccc1 | 9.33% (inactive) |
| COc1ccc(NC(=O)C2Cc3c(-c4cccc(NC(C)=O)c4)ccnc3O2)cc1OC (stereo unspecified) | 45% (active) |
| O=C(CCS(=O)(=O)c1ccccc1)Nc1ccc(Cl)c(Cl)c1 | -30.7% (inactive) |
| CC(=O)Nc1ccc(OC[C@@H](O)CN2CCC(C(O)(c3ccccc3)c3ccccc3)CC2)cc1 | -20.7% (inactive) |
| CC(Nc1nc(C(F)(F)F)nc2ccccc12)c1cccs1 (stereo unspecified) | -15.1% (inactive) |
| CCOc1ccc(Br)cc1CSC(=N)N | 22.1% (inactive) |
| CC(O)(c1cccc(F)c1)c1nc(-c2ccc3c(c2)OCO3)cs1 (stereo unspecified) | 8.11% (inactive) |
| COc1ccc(C(=O)OCCN2CCN(C3CN(Cc4cn(Cc5ccccc5F)nn4)S(=O)(=O)C3)CC2)cc1OC (stereo unspecified) | 18.4% (inactive) |
| COCCn1c(C)cc(C(=O)COC(=O)CNC(=O)c2ccco2)c1C | -5.61% (inactive) |
| CN(C(=O)c1cccc(NC(=O)Cc2cccc(NC(=O)C3CCCN(C(=O)C4CC4)C3)c2)c1)C1CCC1 (stereo unspecified) | 2.2% (inactive) |
| CCOC(=O)C1(CCOc2ccccc2)CCN(Cc2cc(OC)cc(OC)c2)CC1 | 43.4% (active) |
| COc1ccc(CCNC(=O)COC(=O)Cc2cc(OC)c(OC)c(OC)c2)cc1 | 2.38% (inactive) |
| CCOC(=O)[C@]12CCCC=C1N(CCCOC)C(=O)[C@@H]2CC(=O)N1CCOCC1 | 13% (inactive) |

| Compound | inhibition |
| --- | --- |
| COc1ccc(-n2c(C)cc(C(=O)CSc3nnc(-c4cccs4)o3)c2C)cc1 | 54.9% (active) |
| O=C(Nc1nc2ccc(Cl)cc2s1)c1cc(-c2ccc(Cl)cc2)nc2ccccc12 | -23.3% (inactive) |
| COc1cccc(N2CCN(CC(=O)N(C)Cc3ccc(F)cc3)CC2)c1 | 1.56% (inactive) |
| c1ccc(Cc2ccc(OCCn3ccnc3)cc2)cc1 | 54.5% (active) |
| COc1ccc(OC)c(CNC(=O)Cn2nc(C)c3c(C)n(-c4ccc(C)cc4)nc3c2=O)c1 | 39.4% (active) |
| CCCCNC(=O)C[C@H]1C[C@@]2(C(=O)OC)C(=C[C@H](COCc3ccccc3)O[C@@H]2C)N(Cc2ccc(Cl)cc2Cl)C1=O | 1.56% (inactive) |
| Cn1c(CNC(=O)c2ccco2)nnc1SCC(=O)N1CCN(c2ccccc2)CC1 | -5.83% (inactive) |
| NS(=O)(=O)c1ccc(CCNC(=O)c2ccc(Cl)c(S(=O)(=O)N3CCCCCC3)c2)cc1 | 60.3% (active) |
| CCOC(=O)N1CCN(C(=O)C[C@@H]2C(=O)N(CCc3ccc(Cl)cc3)C3=CCCC[C@]32C(=O)OCC)CC1 | 45.6% (active) |
| Cc1ccc(NC(=O)C2CC(=O)N(c3ccc4c(c3)OCCO4)C2)cc1S(=O)(=O)N1CCCCCC1 (stereo unspecified) | 42.3% (active) |
| COC(=O)C[C@@H]1CC[C@@H]2[C@H](COc3ccc(NC(=O)c4cccc(F)c4)cc3C(=O)N2C)O1 | -0.62% (inactive) |
| CCCS(=O)(=O)N1CCC(CCOc2ccccc2)(C(=O)OCC)CC1 | 12% (inactive) |
| C=CCN1C(=O)[C@@H](CC(=O)NCC2CCCCC2)[C@]2(C(=O)OC)CCCCC=C12 | 2.77% (inactive) |
| Cc1ccc(C2=CCN(C)C(=O)N2c2ccc(Cl)cc2)cc1 | -1.56% (inactive) |
| Cc1ccc(-n2c(SCC(=O)Nc3ccc(S(=O)(=O)Nc4nccs4)cc3)nnc2-c2ccncc2)cc1 | 3.85% (inactive) |
| CC(=O)C1(C(=O)Nc2nccs2)CC(c2ccccc2C(F)(F)F)=NO1 (stereo unspecified) | -12.3% (inactive) |
| NS(=O)(=O)c1ccc(CCNC(=O)CNC(=O)Cc2ccccc2)cc1 | 10.1% (inactive) |
| Cc1nc(C(=O)Nc2ccc(Cl)cc2)sc1C1(C)CC(c2ccccc2)=NO1 (stereo unspecified) | 5.05% (inactive) |
